Measured values reported in the supplement of paper PMC13380429.

Test system: Vero E6 infected with SARS-CoV-2
Test: inhibition of SARS-CoV-2 cytopathic effect; higher = more antiviral protection, active = above 15
Conditions: 48 h

Measured: inhibition of SARS-CoV-2 cytopathic effect

N[C@@H](CC(=O)Nc1ccc(Oc2cc(F)c(F)cc2Br)cc1)C(=O)O
inactive: 1 nM -3.45% | 8.33 nM -0.99% | 100 nM -1.17% | 833.33 nM -3.56% | 10000 nM 6.38%

O=C(NCc1ccccc1)OCCO [buramate]
inactive: 1 nM -3.11% | 8.33 nM -3.15% | 100 nM -10.9% | 833.33 nM 1.79% | 10000 nM 0.54%

CCOC(=O)C1=C[C@]2(CC)CCCN3CCc4c(n1c1ccccc41)[C@@H]32 [vinpocetine]
inactive: 1 nM -3.18% | 8.33 nM 0.85% | 100 nM 4.53% | 833.33 nM 1.98% | 10000 nM -1.06%

Cc1ccc(Cl)cc1N(CC(=O)Nc1c(F)cccc1F)S(C)(=O)=O
inactive: 1 nM 2.5% | 8.33 nM -2.01% | 100 nM -1.24% | 833.33 nM 0.27% | 10000 nM -0.21%

Nc1c(-c2cccc(C(F)(F)F)c2)nsc1C(=O)O [amflutizole]
inactive: 1 nM -1.13% | 8.33 nM 0.29% | 100 nM -1.28% | 833.33 nM 0.87% | 10000 nM 1.39%

C[C@H]1c2cccc(O)c2C(=O)C2=C(O)[C@]3(O)C(=O)C(C(N)=O)=C(O)[C@@H](N(C)C)[C@@H]3[C@@H](O)[C@@H]21 [doxycycline]
inactive: 1 nM -1.68% | 8.33 nM -0.605% | 100 nM 0.42% | 833.33 nM 0.08% | 10000 nM -0.76%

CCN(CC)CCNC(=O)c1ccccc1I
inactive: 1 nM 1.9% | 8.33 nM 1.7% | 100 nM 2.44% | 833.33 nM -2.04% | 10000 nM 2.51%

CNCCN(C)Cc1c[nH]nc1-c1ccc(O[C@H]2C[C@H](OCCC3CCOCC3)C2)cc1
inactive: 1 nM 0.46% | 8.33 nM -0.78% | 100 nM 4.05% | 833.33 nM 1.11% | 10000 nM 1.7%

CN(C)CC(=O)Nc1ccc2[nH]c(=O)c3ccccc3c2c1
inactive: 1 nM 1.34% | 8.33 nM 2.81% | 100 nM 1.23% | 833.33 nM 5.19% | 10000 nM 6.44%

NNc1nncc2ccccc12 [hydralazine]
inactive: 1 nM 0.09% | 8.33 nM 0.28% | 100 nM -1.28% | 833.33 nM -0.12% | 10000 nM 0.87%

CC(C)n1c(/C=C/[C@@H](O)C[C@@H](O)CC(=O)O)c(-c2ccc(F)cc2)c2ccccc21 [fluvastatin]
inactive: 1 nM -0.24% | 8.33 nM -1.21% | 100 nM 1.75% | 833.33 nM -1.33% | 10000 nM 2.61%

CC(C)[C@H](C(=O)Nc1ccc(C(=O)NO)cc1)c1ccccc1
inactive: 1 nM 3.84% | 8.33 nM 0.31% | 100 nM -0.75% | 833.33 nM 1.02% | 10000 nM 0.89%

CCCc1nc(C)c2c(=O)nc(-c3cc(S(=O)(=O)N4CCN(CC)CC4)ccc3OCC)[nH]n12 [vardenafil]
inactive: 1 nM -1.45% | 8.33 nM -1.02% | 100 nM 0.46% | 833.33 nM -0.81% | 10000 nM 1.4%

C=CCOc1ccccc1OCC(O)CNC(C)C (stereo not given) [oxprenolol]
inactive: 1 nM 1.58% | 8.33 nM -0.87% | 100 nM -1.99% | 833.33 nM -0.79% | 10000 nM -0.79%

Cc1ccc(C(=O)Nc2ccc(CN3CCN(C)CC3)c(C(F)(F)F)c2)cc1C#Cc1cnc2[nH]ncc2c1
inactive: 1 nM 1.62% | 8.33 nM 6.08% | 100 nM 4.44% | 833.33 nM -8.47% | 10000 nM -20.9%

C=CC[C@]1(O)CC[C@H]2[C@@H]3CCC4=CCCC[C@@H]4[C@H]3CC[C@@]21C [allylestrenol]
inactive: 1 nM -1.01% | 8.33 nM -2.16% | 100 nM 1.52% | 833.33 nM 1.07% | 10000 nM 1.75%

O=C1CCc2cc(OCCCCc3nnnn3C3CCCCC3)ccc2N1 [cilostazol]
inactive: 1 nM -1.01% | 8.33 nM -0.9% | 100 nM 1.96% | 833.33 nM -0.77% | 10000 nM -0.84%
